Measured values reported in PubChem BioAssay AID1159580 (chemical genetic matrix, 2015).
Several values for one entry are separate records, joined by “and”; a condition that tells them apart may be missing. Identical values can stand only once. In all, about 5,500 compounds went through this assay and about 2,000 (36%) were called active. Roughly 18% stayed inconclusive and do not appear here. Some of the results follow. A number with no mark means an inactive call. Rule as the data show it: active = normalized growth mostly below about 0.91 (no sharp cut-off); inconclusive = no clear call, values can overlap the other calls; inactive = mostly above about 0.92.

Experiment: chemical genetic growth profiling, strain panel (AID 1159580);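 also: tested at 20 µM; growth read once vehicle control cultures reached saturation at 30 °C; 1 = growth at the plate median or of vehicle wells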
Conditions: S. cerevisiae deletion strains, growth OD

C=CC(C1=CC(=O)C=CC1=O)c1ccccc1 (stereo unspecified)
normalized growth (locus YAL021C, strain ccr4, stronger effect = lower value): 1.01
normalized growth (locus YAL026C, strain drs2, stronger effect = lower value): 0.983
normalized growth (locus YAL030W, strain snc1, stronger effect = lower value): 1
normalized growth (locus YBL061C, strain skt5, stronger effect = lower value): 1
normalized growth (locus YBR009C, strain hhf1, stronger effect = lower value): 0.995
normalized growth (locus YBR021W, strain FUR4, stronger effect = lower value): 0.982
normalized growth (locus YBR023C, strain chs3, stronger effect = lower value): 1.01
normalized growth (locus YBR171W, strain sec66, stronger effect = lower value): 1.02
normalized growth (locus YBR229C, strain ROT2, stronger effect = lower value): 0.974
normalized growth (locus YBR231C, strain swc5, stronger effect = lower value): 1.01
normalized growth (locus YBR279W, strain paf1, stronger effect = lower value): 0.993
normalized growth (locus YCL011C, strain gbp2, stronger effect = lower value): 1.01
normalized growth (locus YCL016C, strain dcc1, stronger effect = lower value): 0.994
normalized growth (locus YCL029C, strain bik1, stronger effect = lower value): 1
normalized growth (locus YCL061C, strain MRC1, stronger effect = lower value): 0.993
normalized growth (locus YCL069W, strain vba3, stronger effect = lower value): 1
normalized growth (locus YCR088W, strain abp1, stronger effect = lower value): 1.01
normalized growth (locus YDL005C, strain med2, stronger effect = lower value): 1.01
normalized growth (locus YDL035C, strain GPR1, stronger effect = lower value): 0.937
normalized growth (locus YDL040C, strain nat1, stronger effect = lower value): 0.989
normalized growth (locus YDL074C, strain BRE1, stronger effect = lower value): 0.916
normalized growth (locus YDL101C, strain DUN1, stronger effect = lower value): 0.96
normalized growth (locus YDL134C, strain PPH21, stronger effect = lower value): 0.863 (active)
normalized growth (locus YDL185W, strain tfp1, stronger effect = lower value): 0.994
normalized growth (locus YDL192W, strain arf1, stronger effect = lower value): 0.956
normalized growth (locus YDR001C, strain nth1, stronger effect = lower value): 1.01
normalized growth (locus YDR069C, strain doa4, stronger effect = lower value): 1.01
normalized growth (locus YDR101C, strain arx1, stronger effect = lower value): 0.977
normalized growth (locus YDR137W, strain rgp1, stronger effect = lower value): 0.961
normalized growth (locus YDR159W, strain sac3, stronger effect = lower value): 1.03
normalized growth (locus YDR162C, strain NBP2, stronger effect = lower value): 0.778 (active)
normalized growth (locus YDR195W, strain ref2): 1.01
normalized growth (locus YDR297W, strain sur2, stronger effect = lower value): 0.996
normalized growth (locus YDR318W, strain mcm21, stronger effect = lower value): 0.953
normalized growth (locus YDR334W, strain swr1, stronger effect = lower value): 1.01
normalized growth (locus YDR335W, strain msn5, stronger effect = lower value): 0.999
normalized growth (locus YDR388W, stronger effect = lower value): 0.991
normalized growth (locus YDR392W, strain spt3, stronger effect = lower value): 0.917
normalized growth (locus YDR502C, strain sam2, stronger effect = lower value): 0.95
normalized growth (locus YEL003W, strain gim4, stronger effect = lower value): 0.982
normalized growth (locus YEL037C, strain rad23, stronger effect = lower value): 1.01
normalized growth (locus YEL061C, strain CIN8 (second series), stronger effect = lower value): 1.01
normalized growth (locus YEL061C, strain CIN8, stronger effect = lower value): 0.974
normalized growth (locus YER015W, strain faa2, stronger effect = lower value): 0.996
normalized growth (locus YER016W, strain bim1, stronger effect = lower value): 1
normalized growth (locus YER110C, stronger effect = lower value): 0.98
normalized growth (locus YER111C, strain swi4, stronger effect = lower value): 1
normalized growth (locus YER155C, strain BEM2 (second series), stronger effect = lower value): 0.895
normalized growth (locus YER155C, strain BEM2, stronger effect = lower value): 1.01
normalized growth (locus YER167W, strain BCK2, stronger effect = lower value): 0.947
normalized growth (locus YFR010W, strain ubp6, stronger effect = lower value): 1
normalized growth (locus YGL078C, strain dbp3, stronger effect = lower value): 0.995
normalized growth (locus YGL086W, strain mad1, stronger effect = lower value): 0.927 (active)
normalized growth (locus YGL167C, strain pmr1, stronger effect = lower value): 1.01
normalized growth (locus YGL173C, strain kem1, stronger effect = lower value): 1
normalized growth (locus YGL227W, strain vid30, stronger effect = lower value): 1.01
normalized growth (locus YGL240W, strain doc1, stronger effect = lower value): 0.964
normalized growth (locus YGL248W, strain PDE1, stronger effect = lower value): 0.907
normalized growth (locus YGL253W, strain hxk2, stronger effect = lower value): 1.02
normalized growth (locus YGR078C, strain PAC10, stronger effect = lower value): 0.805 (active)
normalized growth (locus YGR135W, strain pre9, stronger effect = lower value): 0.931
normalized growth (locus YGR229C, strain SMI1, stronger effect = lower value): 0.722 (active)
normalized growth (locus YGR252W, strain gcn5, stronger effect = lower value): 0.952
normalized growth (locus YHR013C, strain ard1, stronger effect = lower value): 1.04
normalized growth (locus YHR027C, strain rpn1, stronger effect = lower value): 1.01
normalized growth (locus YHR030C, strain SLT2, stronger effect = lower value): 0.984 and 1.06
normalized growth (locus YHR079C, strain IRE1 (second series), stronger effect = lower value): 0.98
normalized growth (locus YHR079C, strain IRE1, stronger effect = lower value): 1.02
normalized growth (locus YHR094C, strain hxt1, stronger effect = lower value): 0.993
normalized growth (locus YHR129C, strain ARP1, stronger effect = lower value): 0.957
normalized growth (locus YHR142W, strain chs7, stronger effect = lower value): 1.01
normalized growth (locus YHR200W, strain rpn10, stronger effect = lower value): 0.963
normalized growth (locus YIL066C, strain RNR3, stronger effect = lower value): 0.875
normalized growth (locus YIL073C, strain SPO22, stronger effect = lower value): 0.916
normalized growth (locus YIL125W, strain kgd1, stronger effect = lower value): 0.998
normalized growth (locus YIR030C, strain dcg1, stronger effect = lower value): 0.972
normalized growth (locus YJL092W, strain hpr5, stronger effect = lower value): 1.01
normalized growth (locus YJL095W, strain BCK1 (second series), stronger effect = lower value): 1.01
normalized growth (locus YJL095W, strain BCK1, stronger effect = lower value): 0.891 and 1.06
normalized growth (locus YJL115W, strain asf1, stronger effect = lower value): 1.01
normalized growth (locus YJL129C, strain trk1, stronger effect = lower value): 1.04
normalized growth (locus YJL134W, strain LCB3, stronger effect = lower value): 0.99
normalized growth (locus YJL154C, strain vps35, stronger effect = lower value): 0.997
normalized growth (locus YJL164C, strain tpk1, stronger effect = lower value): 0.984
normalized growth (locus YJL166W, strain qcr8, stronger effect = lower value): 0.991
normalized growth (locus YJL168C, strain set2, stronger effect = lower value): 0.992
normalized growth (locus YJL187C, strain SWE1 (second series), stronger effect = lower value): 0.937
normalized growth (locus YJL187C, strain SWE1, stronger effect = lower value): 1
normalized growth (locus YJR043C, strain POL32, stronger effect = lower value): 0.889
normalized growth (locus YJR066W, strain TOR1, stronger effect = lower value): 1
normalized growth (locus YJR075W, strain HOC1, stronger effect = lower value): 0.929
normalized growth (locus YKL009W, strain mrt4, stronger effect = lower value): 0.956
normalized growth (locus YKL068W, stronger effect = lower value): 1.05
normalized growth (locus YKL085W, strain MDH1 (second series), stronger effect = lower value): 0.978
normalized growth (locus YKL085W, strain MDH1, stronger effect = lower value): 0.978
normalized growth (locus YKL160W, strain elf1, stronger effect = lower value): 0.987
normalized growth (locus YKR001C, strain vps1, stronger effect = lower value): 0.887 (active)
normalized growth (locus YKR026C, strain gcn3, stronger effect = lower value): 1.01
normalized growth (locus YKR091W, strain srl3, stronger effect = lower value): 1.01
normalized growth (locus YLL001W, strain dnm1, stronger effect = lower value): 0.978
normalized growth (locus YLL026W, stronger effect = lower value): 1
normalized growth (locus YLL041C, strain sdh2, stronger effect = lower value): 1.01
normalized growth (locus YLR027C, strain aat2, stronger effect = lower value): 1.01
normalized growth (locus YLR039C, strain RIC1, stronger effect = lower value): 0.64 (active)
normalized growth (locus YLR058C, strain SHM2, stronger effect = lower value): 0.958
normalized growth (locus YLR102C, strain apc9, stronger effect = lower value): 0.978
normalized growth (locus YLR113W, strain HOG1, stronger effect = lower value): 1.02
normalized growth (locus YLR221C, strain rsa3, stronger effect = lower value): 0.992
normalized growth (locus YLR258W, strain gsy2, stronger effect = lower value): 1.01
normalized growth (locus YLR262C, strain YPT6 (second series), stronger effect = lower value): 0.969
normalized growth (locus YLR262C, strain YPT6, stronger effect = lower value): 0.551 (active)
normalized growth (locus YLR268W, strain sec22, stronger effect = lower value): 0.925
normalized growth (locus YLR320W, strain mms22, stronger effect = lower value): 0.983
normalized growth (locus YLR330W, strain CHS5, stronger effect = lower value): 0.882 (active)
normalized growth (locus YLR342W, strain FKS1 (second series), stronger effect = lower value): 0.794
normalized growth (locus YLR342W, strain FKS1, stronger effect = lower value): 1.02
normalized growth (locus YLR357W, strain rsc2, stronger effect = lower value): 0.988
normalized growth (locus YLR370C, strain arc18, stronger effect = lower value): 1.01
normalized growth (locus YLR371W, strain rom2, stronger effect = lower value): 0.973
normalized growth (locus YLR384C, strain iki3, stronger effect = lower value): 1.01
normalized growth (locus YLR418C, strain cdc73, stronger effect = lower value): 0.823 (active)
normalized growth (locus YML016C, strain PPZ1, stronger effect = lower value): 0.976
normalized growth (locus YML032C, strain rad52, stronger effect = lower value): 0.965
normalized growth (locus YML120C, strain ndi1, stronger effect = lower value): 0.998
normalized growth (locus YML124C, strain tub3, stronger effect = lower value): 0.971
normalized growth (locus YMR058W, strain fet3, stronger effect = lower value): 1
normalized growth (locus YMR078C, strain ctf18, stronger effect = lower value): 0.963
normalized growth (locus YMR125W, strain sto1, stronger effect = lower value): 1.02
normalized growth (locus YMR129W, stronger effect = lower value): 1
normalized growth (locus YMR205C, strain PFK2, stronger effect = lower value): 0.997
normalized growth (locus YMR223W, strain ubp8, stronger effect = lower value): 0.971
normalized growth (locus YMR231W, strain pep5, stronger effect = lower value): 0.986
normalized growth (locus YMR263W, strain SAP30, stronger effect = lower value): 0.966
normalized growth (locus YMR307W, strain GAS1, stronger effect = lower value): 0.966
normalized growth (locus YNL067W, strain RPL9B, stronger effect = lower value): 0.943
normalized growth (locus YNL071W, strain lat1, stronger effect = lower value): 1.01
normalized growth (locus YNL153C, strain GIM3, stronger effect = lower value): 0.93
normalized growth (locus YNL183C, strain NPR1, stronger effect = lower value): 0.975
normalized growth (locus YNL209W, strain ssb2, stronger effect = lower value): 0.996
normalized growth (locus YNL233W, strain BNI4, stronger effect = lower value): 0.815 (active)
normalized growth (locus YNL248C, strain rpa49, stronger effect = lower value): 0.986
normalized growth (locus YNL250W, strain rad50, stronger effect = lower value): 1
normalized growth (locus YNL271C, strain bni1, stronger effect = lower value): 0.979
normalized growth (locus YNL298W, strain CLA4, stronger effect = lower value): 0.982
normalized growth (locus YNL307C, strain MCK1, stronger effect = lower value): 0.674 (active)
normalized growth (locus YNL322C, strain KRE1 (second series), stronger effect = lower value): 1.01
normalized growth (locus YNL322C, strain KRE1, stronger effect = lower value): 0.945
normalized growth (locus YNR049C, strain mso1, stronger effect = lower value): 1.02
normalized growth (locus YNR052C, strain pop2, stronger effect = lower value): 0.997
normalized growth (locus YOL012C, strain htz1): 0.678
normalized growth (locus YOL147C, strain pex11, stronger effect = lower value): 0.975
normalized growth (locus YOR001W, strain rrp6, stronger effect = lower value): 0.997
normalized growth (locus YOR061W, strain CKA2, stronger effect = lower value): 0.978
normalized growth (locus YOR069W, strain VPS5, stronger effect = lower value): 0.982
normalized growth (locus YOR070C, strain gyp1, stronger effect = lower value): 0.981
normalized growth (locus YOR080W, strain dia2, stronger effect = lower value): 1
normalized growth (locus YOR083W, strain WHI5, stronger effect = lower value): 0.981
normalized growth (locus YOR106W, strain vam3, stronger effect = lower value): 0.981
normalized growth (locus YOR136W, strain idh2, stronger effect = lower value): 1
normalized growth (locus YOR144C, strain elg1, stronger effect = lower value): 0.975
normalized growth (locus YOR184W, strain ser1, stronger effect = lower value): 0.811 (active)
normalized growth (locus YOR231W, strain MKK1, stronger effect = lower value): 1.04
normalized growth (locus YOR265W, strain rbl2, stronger effect = lower value): 1.02
normalized growth (locus YOR270C, strain vph1, stronger effect = lower value): 0.973
normalized growth (locus YOR290C, strain snf2, stronger effect = lower value): 0.962
normalized growth (locus YOR316C, strain cot1, stronger effect = lower value): 0.993
normalized growth (locus YPL051W, strain arl3, stronger effect = lower value): 0.978
normalized growth (locus YPL078C, strain atp4, stronger effect = lower value): 0.968
normalized growth (locus YPL106C, strain sse1, stronger effect = lower value): 1.02
normalized growth (locus YPL240C, strain hsp82, stronger effect = lower value): 1
normalized growth (locus YPL256C, strain CLN2, stronger effect = lower value): 1.05
normalized growth (locus YPR119W, strain clb2, stronger effect = lower value): 0.975
normalized growth (locus YPR141C, strain kar3, stronger effect = lower value): 0.991
normalized growth (locus YPR163C, strain tif3, stronger effect = lower value): 0.849 (active)
normalized growth (locus YPR167C, strain met16, stronger effect = lower value): 0.963
normalized growth (strain wtn01, stronger effect = lower value): 0.931
